# Tests used:
# Test in all cases: DAPPL (digital affinity profiling via proximity ligation, sequencing); 10 mM Tris-HCl pH 7.5, 50 mM NaCl, 1 mM DTT, 4% glycerol, room temperature, 30 min; GST-TFs on glutathione beads, 16-mer random dsDNA library, 0.1% formaldehyde crosslink after washing; high values mean tight binding
# FEV = biological target: T1, FEV (Homo sapiens, UniProt Q99581 1-238); settings: protein: recombinant; tags: N-terminal GST; dsDNA, one strand shown
# T1 sequence: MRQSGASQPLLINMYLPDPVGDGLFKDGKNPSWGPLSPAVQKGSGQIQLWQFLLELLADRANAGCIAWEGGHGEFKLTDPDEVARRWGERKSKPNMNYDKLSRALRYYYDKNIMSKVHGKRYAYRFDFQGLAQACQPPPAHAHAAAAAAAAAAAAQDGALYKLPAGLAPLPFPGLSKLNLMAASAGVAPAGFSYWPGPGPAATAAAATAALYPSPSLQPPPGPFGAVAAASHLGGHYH
# In short: (§1)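 Pools of DNA-barcoded human transcription factors, expressed in yeast as GST fusions on glutathione beads and combined with a tag-only sample, were incubated with 200 nmole of a 16-mer random double-stranded DNA library. Incubation took 30 min at room temperature in Tris/NaCl/DTT/glycerol buffer and was followed by washing, 0.1% formaldehyde crosslinking, proximity ligation (BsaI/T4 ligase, 1 h, 37 °C), PCR amplification and sequencing on an Illumina NextSeq500. Binding signal is the ratio of a hexamer's read frequency for a factor to its frequency for the tag-only sample.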
# ETV5 = ETV5 (Homo sapiens, UniProt P41161 1-510); settings: protein: recombinant; tags: N-terminal GST; dsDNA, one strand shown
# Sequence of ETV5 (P41161 whole entry): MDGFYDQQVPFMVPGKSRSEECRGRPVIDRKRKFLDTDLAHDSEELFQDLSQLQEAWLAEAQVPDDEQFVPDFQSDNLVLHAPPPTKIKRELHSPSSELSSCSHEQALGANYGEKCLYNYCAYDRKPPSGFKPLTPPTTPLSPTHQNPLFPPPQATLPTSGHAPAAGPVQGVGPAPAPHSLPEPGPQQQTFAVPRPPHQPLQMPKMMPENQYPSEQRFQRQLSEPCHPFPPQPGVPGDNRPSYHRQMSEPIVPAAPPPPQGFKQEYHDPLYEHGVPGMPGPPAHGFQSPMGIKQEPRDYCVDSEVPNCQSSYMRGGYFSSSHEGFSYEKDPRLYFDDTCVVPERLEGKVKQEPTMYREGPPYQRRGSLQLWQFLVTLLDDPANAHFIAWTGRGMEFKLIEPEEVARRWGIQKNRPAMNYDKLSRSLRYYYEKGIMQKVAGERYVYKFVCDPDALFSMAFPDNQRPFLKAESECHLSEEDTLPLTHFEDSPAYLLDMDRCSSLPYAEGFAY
# In short: as §1
# HSF1 = HSF1 (Homo sapiens, UniProt Q00613 1-529); settings: protein: recombinant; tags: N-terminal GST; chain copies: 3; dsDNA, one strand shown
# Sequence of HSF1 (Q00613 whole entry): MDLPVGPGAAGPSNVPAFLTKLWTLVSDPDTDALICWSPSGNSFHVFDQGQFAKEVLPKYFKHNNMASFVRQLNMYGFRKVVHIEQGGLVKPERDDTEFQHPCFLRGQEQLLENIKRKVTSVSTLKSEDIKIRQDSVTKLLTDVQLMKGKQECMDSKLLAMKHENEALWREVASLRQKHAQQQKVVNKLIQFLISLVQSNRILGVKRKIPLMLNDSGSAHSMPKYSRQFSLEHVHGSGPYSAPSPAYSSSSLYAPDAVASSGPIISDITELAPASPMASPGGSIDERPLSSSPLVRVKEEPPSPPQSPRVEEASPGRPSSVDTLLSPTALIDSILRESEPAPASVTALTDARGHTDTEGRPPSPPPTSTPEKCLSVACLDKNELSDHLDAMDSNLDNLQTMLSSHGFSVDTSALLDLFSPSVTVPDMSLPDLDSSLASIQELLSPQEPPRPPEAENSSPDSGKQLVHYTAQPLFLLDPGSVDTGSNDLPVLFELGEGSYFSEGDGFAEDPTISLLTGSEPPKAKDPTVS
# In short: as §1
# SPIC = biological target: T2, SPIC (Homo sapiens, UniProt Q8N5J4 1-248); settings: protein: recombinant; tags: N-terminal GST; dsDNA, one strand shown
# T2 sequence: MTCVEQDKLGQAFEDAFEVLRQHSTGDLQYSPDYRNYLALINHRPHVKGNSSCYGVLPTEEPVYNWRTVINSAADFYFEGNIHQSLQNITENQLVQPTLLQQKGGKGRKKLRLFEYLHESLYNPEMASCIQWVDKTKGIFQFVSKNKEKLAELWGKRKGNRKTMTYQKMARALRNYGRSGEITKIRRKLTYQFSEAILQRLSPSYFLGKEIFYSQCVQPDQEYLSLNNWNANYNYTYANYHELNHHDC
# In short: as §1
# ELF4 = ELF4 (Homo sapiens, UniProt Q99607 1-663); settings: protein: recombinant; tags: N-terminal GST; dsDNA, one strand shown
# Sequence of ELF4 (Q99607 whole entry): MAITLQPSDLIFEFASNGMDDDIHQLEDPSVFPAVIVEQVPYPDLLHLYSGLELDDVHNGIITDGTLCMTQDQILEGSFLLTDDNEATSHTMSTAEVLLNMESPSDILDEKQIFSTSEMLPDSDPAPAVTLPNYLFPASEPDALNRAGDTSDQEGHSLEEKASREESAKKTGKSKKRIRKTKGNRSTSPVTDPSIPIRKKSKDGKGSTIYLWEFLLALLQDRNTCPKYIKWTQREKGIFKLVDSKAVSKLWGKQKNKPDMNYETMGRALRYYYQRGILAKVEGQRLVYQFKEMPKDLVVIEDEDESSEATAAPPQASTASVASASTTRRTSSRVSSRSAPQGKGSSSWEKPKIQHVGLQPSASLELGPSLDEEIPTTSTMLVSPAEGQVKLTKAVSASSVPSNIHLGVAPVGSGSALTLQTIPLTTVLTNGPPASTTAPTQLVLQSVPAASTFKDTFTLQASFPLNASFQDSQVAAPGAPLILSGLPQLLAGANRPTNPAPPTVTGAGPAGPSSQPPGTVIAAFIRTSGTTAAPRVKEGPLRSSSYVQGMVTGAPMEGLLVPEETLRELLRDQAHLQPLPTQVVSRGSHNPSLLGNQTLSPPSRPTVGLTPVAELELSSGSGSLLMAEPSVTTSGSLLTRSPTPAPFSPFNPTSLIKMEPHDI
# In short: as §1
# ELK4 = biological target: T3, ELK4 (Homo sapiens, UniProt P28324-2 1-405); settings: protein: recombinant; tags: N-terminal GST; dsDNA, one strand shown
# T3 sequence: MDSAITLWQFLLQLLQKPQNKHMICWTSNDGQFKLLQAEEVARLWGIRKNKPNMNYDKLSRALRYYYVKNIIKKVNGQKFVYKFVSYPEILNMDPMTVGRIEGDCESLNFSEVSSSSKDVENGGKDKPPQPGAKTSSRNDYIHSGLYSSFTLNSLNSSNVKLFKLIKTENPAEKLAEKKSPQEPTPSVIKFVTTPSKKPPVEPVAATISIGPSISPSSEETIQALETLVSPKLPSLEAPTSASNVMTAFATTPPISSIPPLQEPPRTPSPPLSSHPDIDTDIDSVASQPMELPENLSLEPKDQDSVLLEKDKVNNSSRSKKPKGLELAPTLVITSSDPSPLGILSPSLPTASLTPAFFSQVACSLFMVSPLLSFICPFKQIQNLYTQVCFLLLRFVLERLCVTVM
# In short: as §1
# ETV2 = biological target: T4, ETV2 (Homo sapiens, UniProt O00321 1-342); settings: protein: recombinant; tags: N-terminal GST; dsDNA, one strand shown
# T4 sequence: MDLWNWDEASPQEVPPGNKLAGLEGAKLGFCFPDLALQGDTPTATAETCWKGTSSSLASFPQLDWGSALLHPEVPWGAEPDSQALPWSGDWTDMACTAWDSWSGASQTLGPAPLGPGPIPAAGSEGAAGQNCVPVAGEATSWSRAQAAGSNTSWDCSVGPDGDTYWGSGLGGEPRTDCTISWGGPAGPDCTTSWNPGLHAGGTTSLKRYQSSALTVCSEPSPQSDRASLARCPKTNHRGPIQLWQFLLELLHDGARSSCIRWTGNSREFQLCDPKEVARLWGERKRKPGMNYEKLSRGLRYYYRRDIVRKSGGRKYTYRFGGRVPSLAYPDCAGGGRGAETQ
# In short: as §1
# ELF3 = biological target: T5, ELF3 (Homo sapiens, UniProt P78545 1-371); settings: protein: recombinant; tags: N-terminal GST; dsDNA, one strand shown
# T5 sequence: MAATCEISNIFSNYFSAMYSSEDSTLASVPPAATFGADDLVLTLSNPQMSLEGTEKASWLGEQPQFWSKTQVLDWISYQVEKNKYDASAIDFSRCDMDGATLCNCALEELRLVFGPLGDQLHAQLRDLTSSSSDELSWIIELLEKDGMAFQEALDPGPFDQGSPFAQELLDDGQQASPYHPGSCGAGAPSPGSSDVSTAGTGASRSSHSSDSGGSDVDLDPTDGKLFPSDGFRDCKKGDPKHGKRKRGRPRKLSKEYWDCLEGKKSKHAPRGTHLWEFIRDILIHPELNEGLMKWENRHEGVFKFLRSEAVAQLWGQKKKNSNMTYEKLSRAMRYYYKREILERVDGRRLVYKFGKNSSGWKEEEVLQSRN
# In short: as §1
# CRX = CRX (Homo sapiens, UniProt O43186 1-299); settings: protein: recombinant; tags: N-terminal GST; dsDNA, one strand shown
# Sequence of CRX (O43186 whole entry): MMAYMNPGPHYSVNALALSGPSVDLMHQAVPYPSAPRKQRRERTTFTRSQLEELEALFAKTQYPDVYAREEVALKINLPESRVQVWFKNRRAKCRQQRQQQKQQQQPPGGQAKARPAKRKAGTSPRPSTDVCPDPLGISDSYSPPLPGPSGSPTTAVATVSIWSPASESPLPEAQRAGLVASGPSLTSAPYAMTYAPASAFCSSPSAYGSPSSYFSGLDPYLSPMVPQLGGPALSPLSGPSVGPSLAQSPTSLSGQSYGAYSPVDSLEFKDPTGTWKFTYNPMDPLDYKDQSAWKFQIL
# In short: as §1
# ETV1 = ETV1 (Homo sapiens, UniProt P50549 1-477); settings: protein: recombinant; tags: N-terminal GST; dsDNA, one strand shown
# Sequence of ETV1 (P50549 whole entry): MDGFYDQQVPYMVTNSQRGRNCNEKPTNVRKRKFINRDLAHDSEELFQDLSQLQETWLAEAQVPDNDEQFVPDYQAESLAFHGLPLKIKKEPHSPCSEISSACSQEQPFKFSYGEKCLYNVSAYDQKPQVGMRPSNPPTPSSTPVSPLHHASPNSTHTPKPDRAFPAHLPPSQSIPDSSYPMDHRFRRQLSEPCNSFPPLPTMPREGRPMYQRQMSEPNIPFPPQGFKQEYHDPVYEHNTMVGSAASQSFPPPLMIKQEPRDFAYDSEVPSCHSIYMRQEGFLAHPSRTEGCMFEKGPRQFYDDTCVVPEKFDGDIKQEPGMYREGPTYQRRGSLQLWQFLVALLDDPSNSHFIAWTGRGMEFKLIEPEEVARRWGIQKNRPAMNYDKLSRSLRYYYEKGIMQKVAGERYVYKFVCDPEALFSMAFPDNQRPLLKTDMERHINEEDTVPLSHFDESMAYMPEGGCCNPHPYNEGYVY
# In short: as §1
sequence,measurement,setting,value
AAAAAC,binding signal,FEV,"1.28 fold enrichment (6-mer frequency, TF over GST control)"
same,binding signal,ETV5,"1.26 fold enrichment (6-mer frequency, TF over GST control)"
same,binding signal,HSF1,"1.19 fold enrichment (6-mer frequency, TF over GST control)"
same,binding signal,SPIC,"1.27 fold enrichment (6-mer frequency, TF over GST control)"
same,binding signal,ELF4,"1.31 fold enrichment (6-mer frequency, TF over GST control)"
same,binding signal,ELK4,"1.14 fold enrichment (6-mer frequency, TF over GST control)"
same,binding signal,ETV2,"1.32 fold enrichment (6-mer frequency, TF over GST control)"
same,binding signal,ELF3,"1.3 fold enrichment (6-mer frequency, TF over GST control)"
same,binding signal,CRX,"1.16 fold enrichment (6-mer frequency, TF over GST control)"
same,binding signal,ETV1,"1.27 fold enrichment (6-mer frequency, TF over GST control)"
